Test results from PubChem BioAssay (Tox21).
Results filed as inconclusive are left out. Where a call stands in place of a potency, no number is given. Activity calls are given as the source filed them. Calls come from the whole dose curve; as a rule, active = well fitted cell-killing curve with a large enough effect in the repeat runs; inconclusive = weak or mixed curves; inactive = flat fitted curve, though single readings scatter.

Test: qHTS assay to identify small molecule antagonists of the estrogen receptor beta (ER-beta) signaling pathway - cell viability counter screen (AID 1259382); note: nearly all actives have a fitted effect of over 55% in size
Conditions: ER-beta-UAS-bla HEK293T viability, CellTiter-Glo luminescence, 16 h; series mostly up to 92.4 µM; activity change, negative = cytotoxicity: at the top concentration
Excerpt: U.S. Tox21 Program National Center for Advancing Translational Sciences [NCATS] NIH Chemical Genomics Center [NCGC] U.S. Environmental Protection Agency [EPA] National Institutes of Environmental Health Sciences [NIEHS] National Toxicology Program [NTP] U.S. Food and Drug Administration [FDA] Tox21 Assay Overview: Estrogen receptor (ER), a nuclear hormone receptor, plays an important role in development, metabolic homeostasis and reproduction. Two subtypes of ER, ER-alpha and ER-beta, have similar expression patterns with some uniqueness in both types. Endocrine disrupting chemicals (EDCs) and their interactions with steroid hormone receptors like ER causes disruption of normal endocrine function. To identify the compounds that inhibit ER signaling, an ER-beta-UAS-bla GripTite cell line (Life Technologies, Madison, WI, USA) containing a beta-lactamase reporter gene under the control of an UAS response element was used to screen Tox21 10K compound library. The cytotoxicity of the Tox21 compound library against the ER-beta-bla cell line was tested in parallel by measuring the cell viability using CellTiter-Glo assay in the same wells.
Tox21 Assay Protocol Summary: ER-beta-UAS-bla HEK293T cells were dispensed at 2,000 cells/4 uL of assay medium containing 2% charcoal stripped FBS per well into black wall/clear-bottom 1536-well plates using a Multidrop Combi (ThermoFisher Scientific, Waltham, MA) dispenser. After the assay plates were incubated at a 37C and 5% CO2 for 6 hr, 23 nL of compounds dissolved in DMSO, positive controls or DMSO only was transferred to the assay plate by a Pintool station (Kalypsys, San Diego, CA), followed by addition of 1 uL (1nM as final concentration) of 17-beta-estradiol (E2) in assay medium using a Flying Reagent Dispenser (FRD, Aurora Discovery, San Diego, CA). The plates were incubated at 37C and 5% CO2 for 16 hr. Then 1 uL of LiveBLAzer B/G FRET substrate was added using a Flying Reagent Dispenser, the plates were incubated at room temperature for 2 hours, and fluorescence intensity was measured by an Envision plate reader (PerkinElmer, Shelton, CT). For cell viability readout that measures cytotoxicity, 4 uL/well of CellTiter-Glo reagent was added into the assay plates using a FRD. After 30 min incubation at room temperature, the luminescence intensity in the plates was measured using a ViewLux (PerkinElmer) plate reader.
Potency is the fitted concentration of half-maximal effect.

Row | SMILES | Potency | activity change, negative = cytotoxicity
1 | Cc1cc(=O)[nH]c(C(C)C)n1 | inactive | –
2 | CC(C)NCC(O)COc1cccc2ccccc12 (stereo not given) | 27.6 µM (active) | –
3 | c1ccc2ccccc2c1 | inactive | –
4 | CNC[C@H](O)[C@@H](O)[C@H](O)[C@H](O)CO | inactive | –
5 | Nc1cc(-c2ccncc2)c[nH]c1=O | inactive | –
6 | C=C1C2CCC(C2)C1(C)C (stereo not given) | inactive | –
7 | NS(=O)(=O)c1cc2c(cc1Cl)NC=NS2(=O)=O | inactive | –
8 | CC1=C(CC(=O)O)c2cc(F)ccc2/C1=C\c1ccc(S(C)=O)cc1 (stereo not given) | inactive | –
9 | COCC(=O)O | inactive | –
10 | CC1Cc2ccccc2N1NC(=O)c1ccc(Cl)c(S(N)(=O)=O)c1 (stereo not given) | inactive | –
11 | NCCNCCNCCNCCN | inactive | –
12 | O=C(c1cc(O)c(O)c(O)c1)c1ccc(O)c(O)c1O | inactive | –
13 | CCC(C)C=O (stereo not given) | inactive | –
14 | C[C@@H]1O[C@@H](OC[C@H]2O[C@@H](Oc3c(-c4ccc(O)c(O)c4)oc4cc(O)cc(O)c4c3=O)[C@H](O)[C@@H](O)[C@@H]2O)[C@H](O)[C@H](O)[C@H]1O | inactive | –
15 | C=C(C)C(=O)OCCCCCC | inactive | –
16 | Cc1cc(O)cc(C)c1Cl | inactive | –
17 | Oc1ccc(OCc2ccccc2)cc1 | inactive | –
18 | Nc1c(S(=O)(=O)O)cc(Br)c2c1C(=O)c1ccccc1C2=O | inactive | –
19 | O=C(O)c1ccc([N+](=O)[O-])cc1 | inactive | –
20 | O=[N+]([O-])C(CO)(CO)CO | inactive | –

Row | SMILES | Potency | activity change, negative = cytotoxicity
21 | CCCCCCCCCCCCOCC1CO1 (stereo not given) | inactive | –
22 | Cc1cc(Cc2ccc(N)c(C)c2)ccc1N | inactive | –
23 | CC1(C)CC(N=C=O)CC(C)(CN=C=O)C1 (stereo not given) | inactive | –
24 | Clc1cc(Cl)c(Cl)cc1Cl | inactive | –
25 | Cn1c([N+](=O)[O-])cnc1COC(N)=O | inactive | –
26 | c1ccc2[nH]cnc2c1 | inactive | –
27 | CCCCOCCOCCOC(=O)CCCCC(=O)OCCOCCOCCCC | inactive | –
28 | OC[C@@H](O)[C@@H](O)[C@H](O)[C@@H](O)CO | inactive | –
29 | O=C(Oc1ccccc1)c1ccc(O)cc1 | – | -5.54% (inactive)
30 | OC1CCCC1 | inactive | –
31 | C=C1CC[C@H](O)CC1=C/C=C1\CCC[C@]2(C)[C@@H]([C@H](C)/C=C/[C@H](C)C(C)C)CC[C@@H]12 | 42.9 µM (active) | –
32 | CN(CCOc1ccc(CC2SC(=O)NC2=O)cc1)c1ccccn1 (stereo not given) | inactive | –
33 | CCc1ccccc1O | inactive | –
34 | CC(C)n1c(/C=C/[C@@H](O)C[C@@H](O)CC(=O)O)c(-c2ccc(F)cc2)c2ccccc21 | 15.4 µM (active) | –
35 | C=C(C#N)C(=O)OCC | inactive | –
36 | O=S(=O)(O)CCS | inactive | –
37 | OCC1CCCO1 (stereo not given) | inactive | –
38 | C=C(C)C(=O)OCCC[Si](OC)(OC)OC | inactive | –
39 | CC(=O)CCc1ccccc1 | inactive | –
40 | CCCCCCC(C)(C)S | inactive | –
